Laboratory results from the supplement of paper PMC6555819.

Tested on: RARg homodimer (NR concentration 270 nM)
Test: PBM binding z-score (relative to random genomic background probes); higher = stronger binding; sequences stand for … in GC…GCGATTGACAGCGTAGAATGAAGG
In short: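 Antibodies against each partner of ligand-free nuclear receptor dimers (one per run) detected binding on custom Agilent 4×180K protein-binding microarrays after 1 h incubation. The double-stranded probes had 34-nt variable regions carrying direct-repeat seeds, single-nucleotide variants, half-site ablations and random human genomic background sequences. Binding z-scores, from regression-normalized fluorescence, use the random background probes as reference.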

| Sequence | PBM binding z-score |
| --- | --- |
| CCTTACGGGTCACTGCCAGGTTATAGCATTTGGA | 4.16 |
| TCTTGCAGATCAAGCAGGTTAAGAAAGCCTGAGT | -0.629 |
| AGAACGAGGACAATGAGTTGATAGCACGGGTGGC | 1.06 |
| TCGAGTAGGTTAGTCGGGGCATTCACCCAACATA | -0.000869 |
| ATATGTAGGTTACATCTGGGTCATTCAGGCTATG | 2.31 |
| CCGAGTAGGTTATTGGGCATTCAGGCAACGGTGA | 0.187 |
| CCTGCTAGGTCAATAGTCAGCTAAAGCAGCTCGC | 3.91 |
| CGTCCAAGGTCAAGGTCAGTTAAAGAGACTCGAA | 7.72 |
| CAAACTAGGTCAAAGGACAAAGTCGAGCCAACCA | 4.77 |
| ACAGGCAGGTGATGAAGGTAACTCAGGCTATCAT | 0.118 |
| CCGTACGGGTCACTGACAGGTTATAGCATTTGGA | 4.89 |
| CCTAGCAGGCCAATCTGGGTCACTCAAGGCTTGA | 1.57 |
| CAAACTAGGTCAAGGTCAAGGTCGGTTTGTGCCA | 7.34 |
| GTTTACGGGTCAAAGGTTATAGCATGAATAGAAT | 5.26 |
| GCTGCTAGGTCAGGGTGGTCAGCTAACGGGTACG | 3.73 |
| CCAGACAGGTGAGCAGGTAACTCAGCCTCGATTA | 0.308 |
| TAGCCTAGGCCATTGGGCCAGTATAGTACGCATC | 0.339 |
| GCGACTGGGGCAAAGCAGGTTACGATAAGGTTGG | 0.644 |
| CGTACGAGGGCATGAGTTGATAGCAAATGCCGAT | 1.57 |
| GTACCAAGGTGAATAGGTCCTTGATGAGTAGGCG | 0.683 |

| Sequence | PBM binding z-score |
| --- | --- |
| GTCCCAAGGTGAATAGGTCGTTGATGAGTAGGCG | 1.42 |
| GGAACGAGGGAAAAGTTGATAGCATCTGTCGACG | 0.0748 |
| TCGAGTAGGTTAGTGGCATTCAGAATGGCGTCGA | -0.516 |
| CAAACTAGGTCGCGAAAGGTCAAAGTCGAATGAC | 6.26 |
| TCAGACAGATGAAGGTAACTCAGGTACGCAGTCG | 0.197 |
| TAGCCTAGGTCATGGGCCCGTATACCACGCGAAC | 4.56 |
| CGTCCAAGGTCAGGGAGGTCAGTGAATGCCGAGT | 7.67 |
| AGTCAAAGTTCATCTAGGTACCGTAAGATATGCT | 5.76 |
| TCTTATAGGTAAAAGGTGAAAGTCGGTGTGGTAA | 0.977 |
| TCGAGTACGTTAGGGGCATTCAGAATGGCGTCGA | -0.0328 |
| ATATCTAGGTAAGACTCAGTTCAGTGAAGAACGC | 0.108 |
| GATACAGGGTCAAGGCCAGAGTCCGCGTATTGAT | 4.89 |
| TCGTATAGGTAAATGCTAGGTGAAAGTCCGATCT | 0.0931 |
| TCTTGTAGATCAAGCACGTTAAGAAAGCCTGAGT | -0.183 |
| CCTGCTAGGTCATTGGTCAGCTAAAGCAGCTCGC | 4.43 |
| TTACCAAGGGGAAGGTCGTTGATCCCTCTGTAGA | -0.054 |
| ATACCAAGGTGAACGTGAGGTCGTTGATACTAAC | 1.98 |
| GCTATTAGTTGGAAGGGCAACCGAATGATTCTCG | 0.522 |
| TCTTGTAGATCAAGCAGCTTAAGAAAGCCTGAGT | -0.59 |
| CCGAGTAGGTTATGGGGCGTTCAGGCAACGGTGA | 0.0403 |
